From PubChem BioAssay (NCATS)
“And” between values parts separate entries of the source, which are not always exact repeats. Identical values can stand only once. Records with an inconclusive call do not appear. The source made the active and inactive calls. Unless noted, the call rests on the fitted dose curve; in most records, active means well fitted curve in the direction sought with a large enough effect; inconclusive means small, poorly fitted or top-dose-only effect, or another doubt; inactive means no such curve, though single readings can be large; an effect the other way counts as inactive or inconclusive.

Columns and labels:
[1] = Stat Signaling Pathway (AID 446; active means well fitted curve in either direction with a large enough effect, not every such curve was filed as active;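 further: ME-180 cervical cancer cells given 40 pM IL-6 alongside compound; SIE-controlled beta-lactamase reporter measured as 460/530 nm FRET emission ratio; on the % scale 0 is the no-effect control and ±100 the full control effect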); conditions: ME-180 (cervical carcinoma) SIE beta-lactamase reporter, IL-6 stimulated, 5 h
Outline: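 Normalization used AC90 stimulation (300 pM IL-6) and AC90 inhibition (125 nM pan-JAK inhibitor at 40 pM IL-6). The underlying signal is SIE-driven beta-lactamase in ME-180 cells after 5 h IL-6 exposure with compound.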

[2] = biological target: Glucocorticoid receptor (Homo sapiens) (UniProt P04150); assay: GR-GFP Redistribution (AID 450;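 active means compounds whose dose series gives a full or clear partial fitted curve of increased nuclear translocation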; further: potency means the concentration at half of the fitted maximal effect); conditions: U2OS GR-GFP nuclear translocation, laser cytometry, 2 h
Chain of Glucocorticoid receptor (Homo sapiens) (P04150 whole entry, looked up, the tested form may be a part): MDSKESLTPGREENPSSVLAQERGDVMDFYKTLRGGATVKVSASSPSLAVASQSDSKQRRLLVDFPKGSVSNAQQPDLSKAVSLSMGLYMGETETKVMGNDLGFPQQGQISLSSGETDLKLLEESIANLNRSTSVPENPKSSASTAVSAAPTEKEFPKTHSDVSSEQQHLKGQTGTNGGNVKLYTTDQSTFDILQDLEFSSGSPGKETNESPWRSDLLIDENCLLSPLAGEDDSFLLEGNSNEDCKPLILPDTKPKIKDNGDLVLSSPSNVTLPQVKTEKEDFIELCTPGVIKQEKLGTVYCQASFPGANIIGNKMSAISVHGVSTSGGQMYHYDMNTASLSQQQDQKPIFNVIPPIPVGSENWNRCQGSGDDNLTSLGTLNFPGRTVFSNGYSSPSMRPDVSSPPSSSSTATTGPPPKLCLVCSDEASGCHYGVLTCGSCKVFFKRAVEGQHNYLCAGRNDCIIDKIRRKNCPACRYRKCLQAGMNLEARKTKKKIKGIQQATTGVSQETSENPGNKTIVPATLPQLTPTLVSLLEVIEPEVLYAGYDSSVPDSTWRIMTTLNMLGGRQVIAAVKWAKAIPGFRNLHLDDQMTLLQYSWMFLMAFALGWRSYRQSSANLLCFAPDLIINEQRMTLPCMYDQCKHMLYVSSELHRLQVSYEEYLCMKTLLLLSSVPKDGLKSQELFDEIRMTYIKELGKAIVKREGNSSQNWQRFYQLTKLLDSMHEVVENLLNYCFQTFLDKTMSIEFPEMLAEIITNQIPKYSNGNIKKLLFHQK

[3] = biological target: Mitogen-activated protein kinase 10 (Mus musculus) (UniProt Q61831); assay: JNK3 AlphaScreen Assay (AID 530; active means well fitted curve in either direction with a large enough effect, not every such curve was filed as active;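 further: kinase came from lysate of stimulated human HepG2 cells; signal reports phosphorylation of biotinylated GST-cJun 1-79 at Ser73 with 10 µM ATP; on the % scale 0 is the no-effect control and ±100 the full control effect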); conditions: JNK3 lysate, c-Jun phosphorylation; series mostly up to 57.1 µM
Outline: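 HepG2 lysate (IL-1b/TNFa pre-activated) + biotin-GST-cJun 1-79 + anti-pSer73 cJun; cpd titration, 15 min RT; ATP 10 uM start; Tris pH 7.6, MgCl2, DTT, vanadate; beads in EDTA buffer; AlphaScreen.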

[4] = Cell Viability - N2a (AID 540); conditions: N2a mouse neuroblastoma cell viability; at 92.2 µM (top of the series);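 further: cells exposed to compound for 40 h at 37 °C; plate controls were DMSO alone for no effect and tamoxifen control for full effect; nearly all actives have a fitted effect of over 45% in size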
Outline: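 N2a mouse neuroblastoma, 1500 cells/well, 5 hr settle; compound 40 hr, 37 °C; CellTiter-Glo 20 min RT; luminescence; Hill-fit AC50.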

[5] = Cell Viability - NIH 3T3 (AID 541); conditions: NIH 3T3 cell viability, qHTS; activity change, negative = cytotoxicity: at 92.2 µM (top of the series);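 further: cells exposed to compound for 40 hours; nearly all actives have a fitted effect of over 25% in size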; further: potency means the concentration at half of the fitted maximal effect;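 on activity change, negative = cytotoxicity: plate controls were DMSO alone for no effect and tamoxifen positive control for full effect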
Outline: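 qHTS format; 40 hr compound exposure, 37 °C; CellTiter-Glo luminescence (cellular ATP) read-out after 20 min at RT. Decrease in ATP = cytotoxicity; AC50 from standard Hill fit.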

[6] = Cell Viability - SH-SY5Y (AID 544); conditions: SH-SY5Y neuroblastoma cell viability; viability change, negative = cytotoxic: at 92.2 µM (top of the series);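 further: cells exposed to compound for 40 hours; nearly all actives have a fitted effect of over 55% in size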; further: potency means the concentration at half of the fitted maximal effect
Outline: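 SH-SY5Y, 1500 cells/well, 5 hr pre-incubation 37 °C; cpd 40 hr 37 °C; CellTiter-Glo 20 min RT; luminescence (ATP) read. qHTS concentration-response, Hill fit → AC50. Tamoxifen, doxorubicin as positive controls.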

[7] = Cell Viability - Renal Proximal Tubule (AID 545); conditions: renal proximal tubule cells viability; at 91.7 µM (top of the series) unless noted;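 further: cells exposed to compound for 40 hours; nearly all actives have a fitted effect of over 40% in size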
Outline: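 Primary rat renal proximal tubule cells (1000/well) were treated with compounds for 40 hr at 37 °C in complete medium. Intracellular ATP was measured by CellTiter-Glo luminescence, and AC50 values came from Hill-equation fits of concentration-response data.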

[8] = Cellular Toxicity (caspase-3) Jurkat (AID 655); conditions: Jurkat caspase-3 activation, luminescence; caspase-3 activation: at 92.2 µM (top of the series), DMSO = 0%, tamoxifen = 100%;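 further: cells exposed to compound for 16 h at 37 °C before reading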
Outline: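 Jurkat cells (5000/well) in complete medium were treated with compounds for 16 hr at 37 °C, then Caspase-Glo 3/7 luminescence was read after 20 min at room temperature. Data normalized to DMSO (basal) and 100 uM tamoxifen (100%); AC50 from Hill fit.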

[9] = Cellular Toxicity (caspase-3) SHSY5Y (AID 657); conditions: SH-SY5Y caspase-3 activation; series mostly up to 91.7 µM
Outline: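 SH-SY5Y human neuroblastoma cells (1500/well) were treated with compounds for 16 h at 37 °C, then Caspase-Glo 3/7 luminescence was read after 1 h at room temperature. Data normalized to DMSO and 10 uM staurosporine; AC50 from Hill fits.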

[10] = Cellular Toxicity (caspase-3) BJ (AID 658); conditions: BJ fibroblasts, luminescence, normalized: DMSO 0%, staurosporine 100%; series mostly up to 91.7 µM
Outline: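 qHTS, BJ fibroblasts, 1000 cells/well; 5 hr preincubation, 16 hr compound, 37 °C; Caspase-Glo 3/7 reagent, 1 hr RT; luminescence. DMSO = 0%, 10 uM staurosporine = 100%. Hill-equation AC50.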

[11] = Cellular Toxicity (caspase-3) MRC-5 (AID 659); conditions: MRC-5 cells, luminescence, normalized: DMSO 0%, 10 µM staurosporine 100%; series mostly up to 91.7 µM
Outline: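 MRC-5 fibroblasts, 1500/well; 16 h cpd, 37 °C; Caspase-Glo 3/7, 1 h RT; lumi read. Norm: DMSO = 0%, 10 uM staurosporine = 100%. Hill-fit AC50 from qHTS conc-response.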

[12] = Cellular Toxicity (caspase-3) Mesangial (AID 660); conditions: mesangial cells, normalized: DMSO 0%, 100 µM tamoxifen 100%; series mostly up to 91.7 µM;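 further: combined caspase 3 and 7 activity read by Caspase-Glo luminescence; cells exposed to compound for 16 h before the caspase read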
Outline: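 Luminescent Caspase-Glo 3/7 readout (aminoluciferin substrate cleavage, 20 min RT) after 16 h compound exposure at 37 °C of normal human mesangial cells. Signal increase normalized between DMSO basal and 100 uM tamoxifen; Hill-equation AC50.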

[13] = Cellular Toxicity (caspase-3) SK-N-SH (AID 661); conditions: SK-N-SH caspase-3 activation, qHTS, DMSO as zero, staurosporine as full; series mostly up to 91.7 µM
Outline: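 Luminescent Caspase-Glo 3/7 read-out after 16 hr compound exposure of SK-N-SH neuroblastoma cells at 37 °C. Signal increase normalized to DMSO (basal) and 10 uM staurosporine (100%); AC50 from Hill equation fits of qHTS concentration-response data.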

[14] = biological target: Glucocorticoid receptor (Homo sapiens) (UniProt P04150); assay: GR-EFC Redistribution (AID 451; calls by dose curve; further: potency means the concentration at half of the fitted maximal effect); conditions: CHO-K1 GR-EFC translocation, beta-gal luminescence, 2 h
Outline: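 CHO-K1 cells expressing nuclear EA and GR-ED fragments of b-gal; compounds titrated up to 46 uM final, 2 h at 37 C. GR nuclear translocation read as complemented b-gal luminescence after 1 h RT detection.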

[15] = biological target: 3',5'-cyclic-AMP phosphodiesterase 4B (Homo sapiens) (UniProt Q07343); assay: qHTS Assay for Inhibitors of PDE-IV (AID 607; active means well fitted activation curve with a large enough effect in the main read-out, with a control signal flat, not every such curve was filed as active; further: % of control where 0% means no effect); conditions: HEK293 ACTOne CNG channel cells, membrane potential fluorescence; series mostly up to 22.9 µM
Chain of 3',5'-cyclic-AMP phosphodiesterase 4B (Homo sapiens) (Q07343 whole entry, looked up): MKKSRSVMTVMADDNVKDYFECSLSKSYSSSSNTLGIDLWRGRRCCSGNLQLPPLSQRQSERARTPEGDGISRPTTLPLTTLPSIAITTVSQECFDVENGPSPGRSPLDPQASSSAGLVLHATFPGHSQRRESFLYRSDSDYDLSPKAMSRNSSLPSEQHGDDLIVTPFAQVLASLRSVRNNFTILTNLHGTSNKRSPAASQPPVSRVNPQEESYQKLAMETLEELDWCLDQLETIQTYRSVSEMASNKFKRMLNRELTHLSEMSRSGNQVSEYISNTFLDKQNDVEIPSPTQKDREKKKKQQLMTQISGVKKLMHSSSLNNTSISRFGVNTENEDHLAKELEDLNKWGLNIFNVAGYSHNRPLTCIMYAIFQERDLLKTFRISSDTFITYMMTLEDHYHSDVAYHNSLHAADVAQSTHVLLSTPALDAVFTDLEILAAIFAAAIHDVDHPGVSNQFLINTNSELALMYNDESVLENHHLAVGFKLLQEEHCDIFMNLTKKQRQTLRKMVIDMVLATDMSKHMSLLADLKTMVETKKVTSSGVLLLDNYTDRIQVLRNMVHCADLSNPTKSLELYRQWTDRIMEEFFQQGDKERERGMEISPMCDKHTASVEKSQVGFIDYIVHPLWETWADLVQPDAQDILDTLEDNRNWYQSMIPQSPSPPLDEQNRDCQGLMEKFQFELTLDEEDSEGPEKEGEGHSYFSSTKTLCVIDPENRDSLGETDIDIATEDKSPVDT
Outline: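 HEK293 ACTOne cells with CNG channel (1000/well), endogenous PDE4; membrane potential dye, compounds up to 22.9 uM final. Fluorescence Ex 535/Em 590; RO 20-1724 (100 uM final) as reference.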

[16] = Cell Viability - Mesenchymal (AID 546); conditions: mesenchymal cells viability, qHTS; series mostly up to 91.7 µM;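 further: cells exposed to compound for 40 hours before reading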
Outline: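 Human renal mesenchymal cells (glomerulus-derived), 1000 cells/well, 5 hr 37 °C pre-incubation; compound 40 hr, 37 °C; CellTiter-Glo, 20 min RT; luminescence; AC50 via Hill equation.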

[17] = Cellular Toxicity (caspase-3) HUV-EC-C (AID 656); conditions: HUV-EC-C cells, caspase-3 activation (apoptosis), vehicle = 0, 100 µM tamoxifen = 100%; series mostly up to 92.2 µM
Outline: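 HUV-EC-C endothelial cells, 1000/well, were pre-incubated 5 hr at 37°C, then exposed to compounds for 16 hr at 37°C. Caspase-Glo 3/7 luminescence was read after 20 min at room temperature. AC50 came from Hill fits, normalized to DMSO and 100 uM tamoxifen.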

[18] = Cell Viability - HUV-EC-C (AID 542); conditions: HUV-EC-C endothelial cell viability, qHTS; series mostly up to 92.2 µM;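 further: cells exposed to compound for 40 hours; on the % scale 0 is the no-effect control and ±100 the full control effect; nearly all actives have a fitted effect of over 35% in size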
Outline: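 Luminescent ATP read-out (CellTiter-Glo, 20 min room temperature) after 40 hr compound treatment of HUV-EC-C cells at 37 °C. Concentration-response data fitted with the standard Hill equation to give AC50; tamoxifen and doxorubicin served as positive controls.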

[19] = Cellular Toxicity (caspase-3) HepG2 (AID 654); conditions: HepG2 caspase-3 activation, luminescence; series mostly up to 92.2 µM;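 further: cells exposed to compound for 16 hours before reading; 0% = DMSO alone and 100% = caspase signal from 100 µM tamoxifen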
Outline: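 Luminescent Caspase-Glo 3/7 readout after 16 hr compound exposure of human hepatocellular carcinoma HepG2 cells at 37 °C; qHTS concentration-response, normalized DMSO = 0%, 100 uM tamoxifen = 100%; AC50 by standard Hill equation.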

[20] = Cellular Toxicity (caspase-3) H-4-II-E (AID 663); conditions: H-4-II-E rat hepatoma, scaled: DMSO 0%, 100 µM tamoxifen 100%; at 92.2 µM (top of the series);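 further: cells exposed to compound for 16 hr before readout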
Outline: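 H-4-II-E rat hepatoma, 1500 cells/well, 5 hr settle at 37 °C; compound 16 hr, 37 °C, complete medium; Caspase-Glo 3/7, 20 min RT; luminescence. DMSO = 0%, 100 uM tamoxifen = 100%; Hill-equation AC50.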

Clc1ccc(COC(Cn2ccnc2)c2ccc(Cl)cc2Cl)cc1 (configuration not stated)
inactive: activity, negative = inhibition ([1]; at 17.2 µM (top of the series)) -23% | Potency [2] > 20.6 µM | outcome [3] | Potency [9] | outcome [10] | outcome [11] | outcome [12] | outcome [13]
active: activity change, negative = cytotoxicity [4] -110% | activity change, negative = cytotoxicity [5] -82% | viability change, negative = cytotoxic [6] -84.8% | activity change, negative = cytotoxicity [7] -83.1% | caspase-3 activation [8] 99.7%

C=C(C)[C@H]1Cc2c(ccc3c2O[C@@H]2COc4cc(OC)c(OC)cc4[C@@H]2C3=O)O1
inactive: Potency [2] > 46 µM | Potency [14] > 46 µM | outcome [15]

C[C@]12C/C(=C/O)C(=O)C[C@@H]1CC[C@@H]1[C@@H]2CC[C@@]2(C)[C@H]1CC[C@]2(C)O
inactive: outcome [3] | outcome [16] | caspase-3 activation [8] 15% | outcome [17] | Potency [9] | outcome [10] | outcome [11] | outcome [12] | outcome [13]
active: activity change, negative = cytotoxicity [5] -114% | viability change, negative = cytotoxic [6] -95.9% | activity change, negative = cytotoxicity [7] -89.1%

Oc1ccc(Cl)cc1Cc1ccccc1
inactive: outcome [3] | activity change, negative = cytotoxicity [5] -0.588% | outcome [18] | activity change, negative = cytotoxicity [7] -8.93% | outcome [16] | Potency [19] | caspase-3 activation [8] 18.5% | outcome [17] | Potency [9] | outcome [10] | outcome [11] | outcome [12] | outcome [13] | caspase-3 activation [20] 2.16%

O=c1[nH]c2ccccc2n1C1CCN(CCCC(c2ccc(F)cc2)c2ccc(F)cc2)CC1
inactive: Potency [2] > 46 µM and > 20.6 µM | Potency [14] > 46 µM and > 20.6 µM | outcome [3] | outcome [15]

Oc1cccc2cccnc12
active: activity change, negative = cytotoxicity [4] -89.1% | Potency [5] 12.6 µM and 10 µM | Potency [6] 3.98 µM
inactive: activity, negative = inhibition ([1]; at 7.69 µM (top of the series)) -1.23% | outcome [3] | activity change, negative = cytotoxicity [7] -13.9% and -16.1% | outcome [16] | outcome [15] | Potency [19] | caspase-3 activation [8] 7.85% and 22.6% | outcome [17] | Potency [9] | outcome [10] | outcome [11] | outcome [13] | caspase-3 activation [20] 5.58% and 5.31%

COC1(CS(=O)c2ccccc2)CCN(CCc2c[nH]c3ccc(F)cc23)CC1 (configuration not stated)
inactive: Potency [2] > 46 µM | Potency [14] > 46 µM | outcome [3] | outcome [15]

CCOP(=S)(OCC)Oc1cc(C)nc(C(C)C)n1
inactive: outcome [3] | activity change, negative = cytotoxicity [4] -3.66% | activity change, negative = cytotoxicity [5] -10% | outcome [18] | viability change, negative = cytotoxic [6] -9.46% | activity change, negative = cytotoxicity [7] -3.55% | outcome [16] | Potency [19] | caspase-3 activation [8] 1.42% | outcome [17] | Potency [9] | outcome [10] | outcome [11] | outcome [12] | outcome [13] | caspase-3 activation [20] -0.387%
